Holding throughout (assay): PBM; 200 nM protein, PBS
What all share (conditions): dsDNA, one strand shown

Assay [1] concerns the target T1, SIX6 (Homo sapiens, UniProt O95475 114-200, L167I).
T1 sequence: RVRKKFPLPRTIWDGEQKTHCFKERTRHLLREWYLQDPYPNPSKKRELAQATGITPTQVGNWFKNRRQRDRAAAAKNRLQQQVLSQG

Assay [2] deals with T2, SIX6 (Homo sapiens, UniProt O95475 114-200, L143V).
T2 sequence: T1 sequence with L30V, I54L

Assay [3] deals with T3, SIX6 (Homo sapiens, UniProt O95475 114-200, H141N).
T3 sequence: T1 sequence with H28N, I54L

The target in assay [4] is T4, SIX6 (Homo sapiens, UniProt O95475 114-200, T165P).
T4 sequence: T1 sequence with T52P, I54L

The target of assay [5] is T5, SIX6 (Homo sapiens, UniProt O95475 114-200, L167M).
T5 sequence: T1 sequence with I54M

Assay [6] has as its target T6, SIX6 (Homo sapiens, UniProt O95475 114-200, L143M).
T6 sequence: T1 sequence with L30M, I54L

The target in assay [7] is T7, SIX6 (Homo sapiens, UniProt O95475 114-200, L143I).
T7 sequence: T1 sequence with L30I, I54L

In assay [8] the target is T8, SIX6 (Homo sapiens, UniProt O95475 114-200, T165G).
T8 sequence: T1 sequence with T52G, I54L

Assay [9] addresses T9, SIX6 (Homo sapiens, UniProt O95475 114-200, T139Q).
T9 sequence: T1 sequence with T26Q, I54L

Assay [10] deals with T10, SIX6 (Homo sapiens, UniProt O95475 114-200, T165A).
T10 sequence: T1 sequence with T52A, I54L

Assay [11] concerns the target T11, SIX6 (Homo sapiens, UniProt O95475 114-200, L167V).
T11 sequence: T1 sequence with I54V

The target of assay [12] is T12, SIX6 (Homo sapiens, UniProt O95475 114-200).
T12 sequence: T1 sequence with I54L

Assay [13] concerns the target T13, SIX6 (Homo sapiens, UniProt O95475 114-200, T165I).
T13 sequence: T1 sequence with T52I, I54L

The results in this text go back to paper PMC11006913.

Changes are numbered by the printed parent chain.

Turning to GCCGCCCC, the binding signal with SIX6 [1] is 9.02 upbm affinity estimate (log intensity, higher = more binding, comparable within an allelic series); in the assay with SIX6 [2] it was 9.06 upbm affinity estimate (log intensity, higher = more binding, comparable within an allelic series); with SIX6 [3] it was 8.99 upbm affinity estimate (log intensity, higher = more binding, comparable within an allelic series); in the assay with SIX6 [4], 9.17 upbm affinity estimate (log intensity, higher = more binding, comparable within an allelic series); with SIX6 [5], 9.05 upbm affinity estimate (log intensity, higher = more binding, comparable within an allelic series); with SIX6 [6], 9.03 upbm affinity estimate (log intensity, higher = more binding, comparable within an allelic series). Besides, the binding signal with SIX6 [7] is 8.92 upbm affinity estimate (log intensity, higher = more binding, comparable within an allelic series); with SIX6 [8], 9.03 upbm affinity estimate (log intensity, higher = more binding, comparable within an allelic series); with SIX6 [9], 8.98 upbm affinity estimate (log intensity, higher = more binding, comparable within an allelic series); with SIX6 [10], 9.08 upbm affinity estimate (log intensity, higher = more binding, comparable within an allelic series); in the assay with SIX6 [11] it was 8.99 upbm affinity estimate (log intensity, higher = more binding, comparable within an allelic series); in the assay with SIX6 [12], 8.93 upbm affinity estimate (log intensity, higher = more binding, comparable within an allelic series). Further, the binding signal in the assay with SIX6 [13] was 9.05 upbm affinity estimate (log intensity, higher = more binding, comparable within an allelic series).

Consider GCAGTGGC, for which the binding signal with SIX6 [1] was 8.87 upbm affinity estimate (log intensity, higher = more binding, comparable within an allelic series); with SIX6 [2] it was 8.89 upbm affinity estimate (log intensity, higher = more binding, comparable within an allelic series); with SIX6 [3], 8.95 upbm affinity estimate (log intensity, higher = more binding, comparable within an allelic series); with SIX6 [4] it was 8.89 upbm affinity estimate (log intensity, higher = more binding, comparable within an allelic series); with SIX6 [5], 8.96 upbm affinity estimate (log intensity, higher = more binding, comparable within an allelic series); in the assay with SIX6 [6], 8.94 upbm affinity estimate (log intensity, higher = more binding, comparable within an allelic series). Also, the binding signal with SIX6 [7] is 8.96 upbm affinity estimate (log intensity, higher = more binding, comparable within an allelic series); in the assay with SIX6 [8] it was 8.99 upbm affinity estimate (log intensity, higher = more binding, comparable within an allelic series); with SIX6 [9], 8.93 upbm affinity estimate (log intensity, higher = more binding, comparable within an allelic series); with SIX6 [10], 8.93 upbm affinity estimate (log intensity, higher = more binding, comparable within an allelic series); with SIX6 [11], 8.89 upbm affinity estimate (log intensity, higher = more binding, comparable within an allelic series); with SIX6 [12], 8.98 upbm affinity estimate (log intensity, higher = more binding, comparable within an allelic series). In addition, the binding signal with SIX6 [13] was 8.94 upbm affinity estimate (log intensity, higher = more binding, comparable within an allelic series).

Take ATATCACA: the binding signal was 11.3 upbm affinity estimate (log intensity, higher = more binding, comparable within an allelic series) with SIX6 [1]; 10.3 upbm affinity estimate (log intensity, higher = more binding, comparable within an allelic series) in the assay with SIX6 [2]; 11.3 upbm affinity estimate (log intensity, higher = more binding, comparable within an allelic series) in the assay with SIX6 [3]; 9.9 upbm affinity estimate (log intensity, higher = more binding, comparable within an allelic series) with SIX6 [4]; 10.7 upbm affinity estimate (log intensity, higher = more binding, comparable within an allelic series) with SIX6 [5]; 11 upbm affinity estimate (log intensity, higher = more binding, comparable within an allelic series) in the assay with SIX6 [6]. Also, the binding signal with SIX6 [7] was 10.4 upbm affinity estimate (log intensity, higher = more binding, comparable within an allelic series); with SIX6 [8], 11.3 upbm affinity estimate (log intensity, higher = more binding, comparable within an allelic series); with SIX6 [9], 11.1 upbm affinity estimate (log intensity, higher = more binding, comparable within an allelic series); with SIX6 [10], 11.2 upbm affinity estimate (log intensity, higher = more binding, comparable within an allelic series); with SIX6 [11], 11.1 upbm affinity estimate (log intensity, higher = more binding, comparable within an allelic series); in the assay with SIX6 [12] it was 11 upbm affinity estimate (log intensity, higher = more binding, comparable within an allelic series). In addition, the binding signal with SIX6 [13] is 11 upbm affinity estimate (log intensity, higher = more binding, comparable within an allelic series).

For GGATATCA, the binding signal in the assay with SIX6 [1] was 11.4 upbm affinity estimate (log intensity, higher = more binding, comparable within an allelic series); with SIX6 [2] it was 10.4 upbm affinity estimate (log intensity, higher = more binding, comparable within an allelic series); in the assay with SIX6 [3] it was 11.4 upbm affinity estimate (log intensity, higher = more binding, comparable within an allelic series); with SIX6 [4] it was 9.53 upbm affinity estimate (log intensity, higher = more binding, comparable within an allelic series); with SIX6 [5] it was 10.9 upbm affinity estimate (log intensity, higher = more binding, comparable within an allelic series); with SIX6 [6] it was 11.1 upbm affinity estimate (log intensity, higher = more binding, comparable within an allelic series). Also, the binding signal in the assay with SIX6 [7] is 10.4 upbm affinity estimate (log intensity, higher = more binding, comparable within an allelic series); with SIX6 [8], 11.3 upbm affinity estimate (log intensity, higher = more binding, comparable within an allelic series); in the assay with SIX6 [9] it was 11.2 upbm affinity estimate (log intensity, higher = more binding, comparable within an allelic series); in the assay with SIX6 [10] it was 11.3 upbm affinity estimate (log intensity, higher = more binding, comparable within an allelic series); in the assay with SIX6 [11], 11.2 upbm affinity estimate (log intensity, higher = more binding, comparable within an allelic series); with SIX6 [12] it was 11.2 upbm affinity estimate (log intensity, higher = more binding, comparable within an allelic series). Also, the binding signal in the assay with SIX6 [13] is 11.2 upbm affinity estimate (log intensity, higher = more binding, comparable within an allelic series).

For the sequence CAGCGTGC, the binding signal with SIX6 [1] is 9.15 upbm affinity estimate (log intensity, higher = more binding, comparable within an allelic series); in the assay with SIX6 [2] it was 9.01 upbm affinity estimate (log intensity, higher = more binding, comparable within an allelic series); with SIX6 [3], 9.08 upbm affinity estimate (log intensity, higher = more binding, comparable within an allelic series); in the assay with SIX6 [4] it was 9.06 upbm affinity estimate (log intensity, higher = more binding, comparable within an allelic series); in the assay with SIX6 [5], 9.05 upbm affinity estimate (log intensity, higher = more binding, comparable within an allelic series); with SIX6 [6], 9.23 upbm affinity estimate (log intensity, higher = more binding, comparable within an allelic series). Further, the binding signal is 9.08 upbm affinity estimate (log intensity, higher = more binding, comparable within an allelic series) with SIX6 [7]; 9.19 upbm affinity estimate (log intensity, higher = more binding, comparable within an allelic series) in the assay with SIX6 [8]; 9.15 upbm affinity estimate (log intensity, higher = more binding, comparable within an allelic series) with SIX6 [9]; 9.11 upbm affinity estimate (log intensity, higher = more binding, comparable within an allelic series) with SIX6 [10]; 9.05 upbm affinity estimate (log intensity, higher = more binding, comparable within an allelic series) with SIX6 [11]; 9.14 upbm affinity estimate (log intensity, higher = more binding, comparable within an allelic series) with SIX6 [12]. For the same sequence, the binding signal in the assay with SIX6 [13] was 9.05 upbm affinity estimate (log intensity, higher = more binding, comparable within an allelic series).

As for GGCGGACC, the binding signal with SIX6 [1] is 8.97 upbm affinity estimate (log intensity, higher = more binding, comparable within an allelic series); with SIX6 [2], 8.88 upbm affinity estimate (log intensity, higher = more binding, comparable within an allelic series); with SIX6 [3] it was 9.01 upbm affinity estimate (log intensity, higher = more binding, comparable within an allelic series); in the assay with SIX6 [4] it was 8.96 upbm affinity estimate (log intensity, higher = more binding, comparable within an allelic series); in the assay with SIX6 [5], 8.9 upbm affinity estimate (log intensity, higher = more binding, comparable within an allelic series); in the assay with SIX6 [6], 8.83 upbm affinity estimate (log intensity, higher = more binding, comparable within an allelic series). The binding signal with SIX6 [7] is 8.88 upbm affinity estimate (log intensity, higher = more binding, comparable within an allelic series); with SIX6 [8], 8.99 upbm affinity estimate (log intensity, higher = more binding, comparable within an allelic series); with SIX6 [9], 8.91 upbm affinity estimate (log intensity, higher = more binding, comparable within an allelic series); in the assay with SIX6 [10], 8.99 upbm affinity estimate (log intensity, higher = more binding, comparable within an allelic series); with SIX6 [11], 8.82 upbm affinity estimate (log intensity, higher = more binding, comparable within an allelic series); with SIX6 [12], 8.92 upbm affinity estimate (log intensity, higher = more binding, comparable within an allelic series). The binding signal with SIX6 [13] was 8.89 upbm affinity estimate (log intensity, higher = more binding, comparable within an allelic series).
